Test results published in the OligoGym collection.

target: TP53I13; assay: pooled miR-30 sensor sort-seq; sequence = guide strand; details: shRNA
Note: reference of the scale not given here.

Row | Sequence | sensor-assay potency score (higher = more potent)
1 | TAGCCATACAAGCATAGGCCAG | -1.71
2 | TCGTGTGTAGGTCACTCTTGGT | -1.06
3 | TCGGAAGTTTCTGTGCAGCCGT | -0.684
4 | TCACTCTTGGTGACACCTGCGG | -0.664
5 | TTGAACAGACACAGCCCCCTGG | 0.146
6 | TTTCACAGTAGATCCATGCCTT | 0.393
7 | TGACTTGAACAGACACAGCCCC | -0.111

target: TP73; assay: as above; details: shRNA

Row | Sequence | sensor-assay potency score (higher = more potent)
8 | TCGAAGTAGGTGCTGTCTGGTT | -0.818
9 | TTGGGTGTAGCTGCCGAACTGT | -0.212
10 | TGGAGCAGACTGTCCTTCGTTG | -1.24
11 | TCTGGTTCCAGAGAGCTCCAGA | 0.275
12 | TACACAGCTGCTGTTACACATG | -0.991
13 | TTACACATGAAGTTGTACAGGA | 1.03
14 | TTGTAAACAGGCATGGCCCGGA | 0.143
15 | TAGTACGTGTCCTCGTCTCCAT | -0.503
16 | TTTCACGACGTCGGTCACGTGC | -1.03
17 | TTGGGAGGTGAAATACTCGATG | -0.725
18 | TAGAGTTTCTTCAAGAGCGGGG | 0.308
19 | TGTAGCTGCCGAACTGTGCGGG | -0.215

target: TPPP2; assay: as above; details: shRNA

Row | Sequence | sensor-assay potency score (higher = more potent)
20 | TTGAACTGTTGAAACGTGATGG | 0.216
21 | TTGTTGCTTTAGTAGCGCCAGT | -1.46
22 | TTGCTGGTGTCTGTCAAACGGT | -1.11
23 | TTGTCAGTCATCTCTTCCCGTC | -0.714
24 | TTTGCTGAACACGATGTCCACG | -0.579
25 | TTGTTGTTCATTTCAGTGCCAC | 0.0122
26 | TTATTGTTTTCCAAGCTCCCTG | -0.417
27 | TTCTTGGCCTTGACTTTGCTGA | -0.996
28 | TCTTTGAACTGTTGAAACGTGA | -0.298
29 | TTGATGATTCTCCAAACGCAGC | -1.67
30 | TGTAACCACTCACATAGCCTGT | -0.785
31 | TTGTAACCACTCACATAGCCTG | -0.748

target: TPPP3; assay: as above; details: shRNA

Row | Sequence | sensor-assay potency score (higher = more potent)
32 | TTTCCGTCAGCCACCTTGCAGT | -0.592
33 | TTTTGCTTTAGTGACGCCCACA | -1.34
34 | TTGTGGGAGCCCGTGTATCTGC | -1.44
35 | TTGACTTTGGAGAAGACGATGT | -0.378
36 | TTGGTCGCCAGCTCTTCCAGGG | -0.176
37 | TTGTAGGCGCTCACGTAGCCAC | -1.01
38 | TCGTCCAGGATGTCCTGCCGTC | -0.707
39 | TTGAACTCCTCATAGTTGATGA | -0.547
40 | TTGCCATTCATCTCTTGCCCAC | -1.13
